Data taken from PubChem BioAssay AID493201 (National Center for Advancing Translational Sciences (NCATS), 2011).
Records with an inconclusive call do not appear. Where a call stands in place of a potency, no number is given. Active and inactive are the calls of the source. The call rests on the fitted dose curve; in most records, active means well fitted activation curve with a large enough effect; inconclusive means small, poorly fitted or top-dose-only effect; inactive means no such curve, though single readings can be large or run the other way.

Experiment: qHTS Assay for Identifying a Potential Treatment of Ataxia-Telangiectasia: Secondary assay (no NCS) hit validation;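 further: phosphorylated KAP1 signal as a proxy for ATM-like kinase activity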
Conditions: A-T patient fibroblasts, AlphaLISA, no DNA damage added, 90 min; series mostly up to 76.9 µM
In short: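 Without NCS-induced DNA breaks, ATM-like activity scored as phospho-KAP1 AlphaLISA signal (pKAP1/total KAP1 bead pair) in ATM-null F2112 fibroblasts; compound series up to 76.7 uM final, 37C incubation, lysates read on AlphaScreen protocol.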
Potency means the concentration at half of the fitted maximal effect.

| SMILES | Potency |
| --- | --- |
| CS(=O)(=O)c1ccc(-c2csc(-c3cccnc3)n2)cc1 | inactive |
| O=C(CCCC(=O)N1CCCC1)N1CCCC1 | inactive |
| COc1ccc(NC(=O)C2CC2)cc1OC1CCCC1 | inactive |
| CCOC(=O)c1[nH]c(COC(=O)c2ccccc2NC(=O)c2ccco2)c(C(=O)OCC)c1C | inactive |
| C=CCN1C(=O)/C(=C/C(=O)OC)S/C1=N\NC(=O)c1ccccc1 | inactive |
| CCOC(=O)Cc1csc(NC(=O)CSc2nnc(C(C)C)n2C)n1 | inactive |
| O=c1c2cc(Br)ccc2nc(-c2ccccc2)n1O | inactive |
| CCN(c1ccccc1)S(=O)(=O)c1ccc(Cl)c(C(=O)N(CC2CCCO2)C2CCS(=O)(=O)C2)c1 (configuration not stated) | 14.6 µM (active) |
| COc1ccc(C2(C)CC(C)(C)Nc3ccccc32)cc1 (configuration not stated) | inactive |
| CCCCCCCCCn1ccc(=N)cc1 | inactive |
| CCC(C)N1C(=S)SC(C)(C)C1N(O)C(=O)NC1CCCCC1 (configuration not stated) | inactive |
| COc1ccccc1S(=O)(=O)Nc1ccc(-c2nnc3n2CCCCC3)cc1 | inactive |
| S=c1[nH]nc(C2CCCCC2)n1/N=C/c1ccc(Br)cc1 | inactive |
| CNC(=S)N(CCc1c(C)[nH]c2ccc(Cl)cc12)Cc1cccnc1 | inactive |
| Cc1ccc2c(c1)C(=O)CC(O)(C(F)(F)F)O2 (configuration not stated) | inactive |
| COc1ccccc1Nc1nc(NCCCN(C)C)nc(N)c1[N+](=O)[O-] | 2.6 µM (active) |
| CC(=O)/C(N=Nc1nc2c([nH]1)c(=O)n(C)c(=O)n2C)=C(\C)O | inactive |
